The panel holds about 83,000 compounds, 20% with a hit somewhere; the sample as a whole holds those more often.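 Assay: single dose, 48 h. Readout: percent growth (0 = no net growth; negative = cell death). Active: <10.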 Values without a mark were called inactive. Calls of active or inactive are those of the source.
Columns and labels:
Assay in all cases: NCI-60 one-dose screen, 48 h (100 = growth as untreated, 0 = no growth, -100 = all killed)
Settings in all cases: 10 µM unless noted
HCT-15 colon = system: HCT-15 colon
HT29 colon = system: HT29 colon
SNB-75 CNS = system: SNB-75 CNS
SNB-19 CNS = system: SNB-19 CNS
U251 CNS = system: U251 CNS
PC-3 prostate = system: PC-3 prostate
SK-MEL-5 melanoma = system: SK-MEL-5 melanoma
UACC-62 melanoma = system: UACC-62 melanoma
SK-MEL-28 melanoma = system: SK-MEL-28 melanoma
SK-MEL-2 melanoma = system: SK-MEL-2 melanoma
EKVX NSCLC = system: EKVX NSCLC
SN12C renal = system: SN12C renal
UO-31 renal = system: UO-31 renal
TK-10 renal = system: TK-10 renal
ACHN renal = system: ACHN renal
CAKI-1 renal = system: CAKI-1 renal
A498 renal = system: A498 renal
CCRF-CEM leukemia = system: CCRF-CEM leukemia
MOLT-4 leukemia = system: MOLT-4 leukemia

Row | Compound | growth (HCT-15 colon) | growth (HT29 colon) | growth (SNB-75 CNS) | growth (SNB-19 CNS) | growth (U251 CNS) | growth (PC-3 prostate) | growth (SK-MEL-5 melanoma) | growth (UACC-62 melanoma) | growth (SK-MEL-28 melanoma) [%] | growth (SK-MEL-2 melanoma) | growth (EKVX NSCLC) | growth (SN12C renal) | growth (UO-31 renal) | growth (TK-10 renal) | growth (ACHN renal) | growth (CAKI-1 renal) | growth (A498 renal) | growth (CCRF-CEM leukemia) | growth (MOLT-4 leukemia)
1 | CC1(n2nnnc2N2CCCN(c3ncccc3N)CC2)CCC1 | 58.3% | 108% | 81.7% | 98.6% | 101% | 75.3% | 86.3% | 94.9% | 100 | 110% | 97.5% | 95.7% | 92.4% | 99% | 99.2% | 90.7% | 93.3% | 103% | 99.3%
2 | Cc1ccc2c(c1)c(-c1nc(-c3c[nH]c4ncccc34)cs1)cn2C | 86.5% | 69% | 91.2% | 107% | 98.6% | 85.7% | 98.8% | 94.5% | 109 | 99.3% | 35.1% | 90.9% | 86.2% | 81.5% | 98.6% | 107% | 112% | 77.7% | 75.2%
3 | COc1ccc2[nH]cc(-c3nc(-c4c[nH]c5ncccc45)cs3)c2c1 | -34.8% (active) | 12.1% | 19.5% | 77.4% | 34.8% | 44.2% | 48.2% | 50.4% | 69.9 | 32.9% | 64.4% | 53.2% | 15.1% | 31.9% | 19.8% | 4.05% (active) | 10.9% | 28.3% | 8.76% (active)
4 | CC(C)/C=C/CC[C@](C)(O)[C@H]1CC[C@]2(C)[C@@H]1CC[C@@H]1[C@@]3(C)C/C(=C/c4cccc(C(F)(F)F)c4)C(=O)C(C)(C)[C@@H]3CC[C@]12C | 90.6% | 97.3% | 62.8% | 92.2% | 92.6% | 79.5% | 97.6% | 81.8% | 105 | 126% | 103% | 89.2% | 79.6% | 157% | 97% | 64.3% | 99% | 86.9% | 88.3%
5 | COc1cc2nc(Cl)nc(Nc3cccc(C(=O)/C=C/c4ccccc4)c3)c2cc1OC | -34.1% (active) | 4.17% (active) | 62.1% | 32.9% | 21.4% | 49.2% | 68.8% | 57.8% | 56.4 | 86.8% | 81.5% | 59.5% | 50.8% | 143% | 13.7% | 48.4% | 90.6% | 28.9% | 34.5%
6 | CN(C)c1ccc(-c2ccc(-c3ccc(C(=N)N)c(F)c3)s2)cc1 | -80.8% (active) | -61.2% (active) | 98.9% | -71% (active) | -96.2% (active) | -90.4% (active) | -64.9% (active) | -93.3% (active) | 74.5 | -0.355% (active) | -73.6% (active) | -76.5% (active) | -92.6% (active) | -85.5% (active) | -95.8% (active) | -87.9% (active) | 4.91% (active) | -37.4% (active) | -19.3% (active)
7 | Nc1c2c(nc3ccc(Cl)cc13)CC(c1ccccc1)CC2=O (centres undefined) | 16.7% | 13.1% | 23.4% | 37% | 40.9% | 54.8% | 30.6% | 23.7% | 51.5 | 59% | 40.3% | 61.3% | 57.8% | 79.6% | 47.9% | 44.5% | 49.3% | 43.9% | 51%
8 | CC1(C)[C@@H](O)CC[C@]2(C)[C@H]3CC[C@@H]4[C@H]5[C@H](C(=O)/C=C/c6ccc(C(F)(F)F)cc6)CC[C@]5(CO)CC[C@@]4(C)[C@]3(C)CC[C@@H]12 | 34.4% | 36.1% | 60% | 61.1% | 53.6% | 43.9% | 13.1% | 36.5% | 54.6 | 83.7% | 71.2% | 58.8% | 46.7% | 105% | 25.9% | 47.4% | -1.48% (active) | 28.4% | 14%
9 | Cc1csc(Nc2nc(-c3cccc(Br)c3)nc(C(Cl)(Cl)Cl)n2)n1 | 59.3% | 18.9% | 52.5% | 39.8% | 35.8% | 48.9% | 91.1% | 60.5% | 47 | 104% | 22.8% | 78.5% | 49.4% | 49.9% | 0.817% (active) | 21.6% | 31.5% | 91.4% | 80.7%
10 | N#CC1=C(N)Oc2ccc3ccccc3c2C1c1ccccc1 (centres undefined) | 19.5% | 17.7% | -16.3% (active) | 29.5% | 32.5% | 40.6% | 25.7% | 18.6% | 54.6 | 49.7% | 39% | 42.2% | 44.9% | 121% | 37.3% | 23.3% | 21.5% | 20.7% | 32.6%
11 | CCN1CCN(C(=O)[C@]23CCC(C)(C)C[C@@H]2C2=CC[C@@H]4[C@@]5(C)C/C(=C/c6cccnc6)C(=O)C(C)(C)[C@@H]5CC[C@@]4(C)[C@]2(C)CC3)CC1 | 13.7% | 10.6% | 45.3% | 48.3% | -88.1% (active) | 17.2% | -91% (active) | 26.6% | 41.7 | 41.9% | 25.4% | 29.5% | 33.3% | 52.4% | 33.4% | 31.5% | 45.1% | 33.4% | 4.16% (active)

Source: PubChem BioAssay (NCI)
